Results reported in PubChem BioAssay (NCATS).

Experiment: qHTS profiling of the MIPE4 collection as inhibitors of Plasmodium falciparum (3D7) proliferation (AID 743344);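 note: scaled between DMSO vehicle wells and 0.29 µM artemisinin as full inhibition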
Details: P. falciparum 3D7 in erythrocytes, SYBR Green DNA fluorescence, 72 h; at 28.5 µM unless noted
Summary of the method: (§1)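 Erythrocytes infected with P. falciparum (0.3% parasitemia, 2.5% hematocrit) incubated with compounds 72 h at 37 C, 5% CO2. Lysis with saponin/Triton buffer containing SYBR Green I, overnight at room temperature in the dark; DNA fluorescence (485/535 nm) normalised to 0.29 uM artemisinin and DMSO.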

Row | SMILES | parasite growth, % of DMSO control
1 | Cc1ccn(-c2ccc(-c3ncco3)cc2)c(=O)c1-c1ccc2nc(N)ncc2c1 | 21.1%
2 | CO[C@H]1C=CO[C@@]2(C)Oc3c(C)c(O)c4c(O)c(c5c(c4c3C2=O)NC2(CCN(CC(C)C)CC2)N=5)=NC(=O)C(C)=CC=C[C@H](C)[C@H](O)[C@@H](C)[C@@H](O)[C@@H](C)[C@H](OC(C)=O)[C@H]1C | 5.28%
3 | Nc1ncnc2c1nc(Cl)n2[C@@H]1O[C@H](CO)[C@@H](O)[C@@H]1O | 187%
4 | CC(C)(C)NC(=O)Nc1cccc(Nc2ncc(F)c(NC(C)(C)CO)n2)c1 | 5.44%
5 | NS(=O)(=O)c1ccc(NC2=CC(=O)c3ccccc3C2=O)cc1 | 6.05%
6 | CC(C)C[C@H](CC(=O)O)C(=O)N[C@@H](Cc1c[nH]c2ccccc12)C(=O)N[C@@H](C)c1ccccc1 | 79.9%
7 | Clc1cc(Cl)cc(CNc2ncncc2-c2ccc3c(c2)OCO3)c1 | 18.8%

Experiment: qHTS profiling of the MIPE4 collection as inhibitors of Plasmodium falciparum (DD2) proliferation (AID 743345)
Details: P. falciparum Dd2 in erythrocytes, SYBR Green DNA, 72 h; at 28.5 µM unless noted
Summary of the method: as §1

Row | SMILES | parasite growth remaining, % of DMSO control (lower = more inhibition)
8 | CC(=NNC(=S)N1CCC1)c1ccccn1 | 5.88%
9 | CCN(CC)CCOc1ccc(C(=C(Cl)c2ccccc2)c2ccccc2)cc1 | 9.72%
10 | Cc1ccn(-c2ccc(-c3ncco3)cc2)c(=O)c1-c1ccc2nc(N)ncc2c1 | 78.6%
11 | O=C(NCc1ccncc1)C12C[C@H]3C[C@@H](C1)CC(c1ccc(Cl)cc1)(C3)C2 | 93.6%
12 | NC[C@@H]1O[C@@H](O[C@H]2[C@@H](O)[C@H](O[C@@H]3[C@@H](O)[C@@H](N)C[C@H](N)[C@H]3O[C@H]3O[C@H](CN)[C@@H](O)[C@@H](O)[C@H]3N)O[C@H]2CO)[C@H](N)[C@@H](O)[C@@H]1O | 92.7%
13 | CN(C[C@@H]1COCCO1)S(=O)(=O)Nc1ccc2ccc3ncc(-c4cnn(C)c4)cc3c(=O)c2c1 | 47.9%
14 | COc1cc(O)c2c(c1)C(=O)c1cc(C)cc(O)c1C2=O | 92.9% [at 9.64 µM]
15 | COc1ccc2c3c1OC1C[C@@H](O)C=C[C@@]31CCN(C)C2 (some centres not stated) | 100%
16 | CN(C)c1cc(NC(=O)CNC(C)(C)C)c(O)c2c1C[C@@H]1C[C@H]3[C@H](N(C)C)C(=O)C(C(N)=O)=C(O)[C@@]3(O)C(=O)C1=C2O | 90.5%
17 | CO[C@H]1C=CO[C@@]2(C)Oc3c(C)c(O)c4c(O)c(c5c(c4c3C2=O)NC2(CCN(CC(C)C)CC2)N=5)=NC(=O)C(C)=CC=C[C@H](C)[C@H](O)[C@@H](C)[C@@H](O)[C@@H](C)[C@H](OC(C)=O)[C@H]1C | 17.8%
18 | Cn1cc(C=C2C(=O)Nc3cccnc32)c2ccccc21 | 82.2%
19 | CC1(C)O[C@H]2C[C@@H]3[C@H]4CCC5=CC(=O)C=C[C@]5(C)[C@@]4(F)[C@@H](O)C[C@]3(C)[C@]2(C(=O)CO)O1 | 92.5%
20 | Nc1ncnc2c1nc(Cl)n2[C@@H]1O[C@H](CO)[C@@H](O)[C@@H]1O | 109%
21 | CC(C)(C)NC(=O)Nc1cccc(Nc2ncc(F)c(NC(C)(C)CO)n2)c1 | 7.22%
22 | COC(=O)C1=CO[C@@H](O)[C@@H]2C(CO)=CC[C@@H]12 | 85.9%
23 | CC[C@@H]1C=C(C)C[C@H](C)C[C@H](OC)[C@H]2O[C@@](O)(C(=O)C(=O)N3CCCC[C@@H]3C(=O)O[C@H](C(C)=C[C@@H]3CC[C@H](Cl)[C@H](OC)C3)[C@H](C)[C@@H](O)CC1=O)[C@H](C)C[C@H]2OC | 6.74%
24 | Cc1c(NC(=O)c2ccc(C(C)(C)C)cc2)cccc1-c1cn(C)c(=O)c(Nc2ccc(C(=O)N3CCOCC3)cc2)n1 | 6.89%
25 | CC(C)C(C)C=CC(C)C1CCC2C3=CC=C4CC(O)CCC4(C)C3CCC21C (configuration not stated) | 102%
26 | Clc1ccc(CCC(Cn2ccnc2)Sc2c(Cl)cccc2Cl)cc1 (configuration not stated) | 6.42%
27 | CC=CC[C@@H](C)C(=O)[C@H]1C(=O)N[C@@H](C(C)C)C(=O)N(C)CC(=O)N(C)[C@@H](CC(C)C)C(=O)N[C@@H](C(C)C)C(=O)N(C)[C@@H](CC(C)C)C(=O)N[C@@H](C)C(=O)N[C@H](C)C(=O)N(C)[C@@H](CC(C)C)C(=O)N(C)[C@@H](CC(C)C)C(=O)N(C)[C@@H](C(C)C)C(=O)N1C | 93.4%
28 | NS(=O)(=O)c1ccc(NC2=CC(=O)c3ccccc3C2=O)cc1 | 9.74%
29 | COc1ccc(Cc2ccc(NC(N)=O)cc2)cc1-c1cccc(Cl)c1 | 89.9%
30 | CN(C)CCC=C1c2ccccc2COc2ccc(CC(=O)O)cc21 | 91.8%
31 | O=c1cc(-c2cccc3c2Sc2ccccc2S3)oc(N2CCOCC2)c1 | 90.2%
32 | CC=CCC(C)C(O)C1C(=O)NC(CC)C(=O)N(C)CC(=O)N(C)C(CC(C)C)C(=O)NC(C(C)C)C(=O)N(C)C(CC(C)C)C(=O)NC(C)C(=O)NC(C)C(=O)N(C)C(CC(C)C)C(=O)N(C)C(CC(C)C)C(=O)N(C)C(C(C)C)C(=O)N1C (configuration not stated) | 6.98%
